According to PubChem BioAssay (NCI):
This is part of a sample that, as a whole, favours compounds with a hit. Of some 83,000 tested, about 20% had one in any assay.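 Assay: single dose, 48 h. Readout: percent growth (0 = no net growth; negative = cell death). Active: <10.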 The source made the active and inactive calls.

Legend:
Test in all cases: NCI-60 one-dose screen, 48 h (100 = growth as untreated, 0 = no growth, -100 = all killed)
Conditions in all cases: 10 µM unless noted
[1] = test system: DU-145 prostate
[2] = test system: K-562 leukemia
[3] = test system: MALME-3M melanoma
[4] = test system: MDA-MB-231 breast
[5] = test system: RXF 393 renal
[6] = test system: SF-268 CNS
[7] = test system: SF-295 CNS
[8] = test system: SF-539 CNS
[9] = test system: UACC-257 melanoma
[10] = test system: M14 melanoma
[11] = test system: HCT-15 colon
[12] = test system: HT29 colon
[13] = test system: SNB-75 CNS
[14] = test system: PC-3 prostate
[15] = test system: SK-MEL-5 melanoma
[16] = test system: UACC-62 melanoma
[17] = test system: LOX IMVI melanoma
[18] = test system: SK-MEL-28 melanoma
[19] = test system: U251 CNS
[20] = test system: SNB-19 CNS

Measured: growth

CCCCCCCCCCCCCCCCCCOc1ccc(CC(=O)OCC[N+]2(C)CCCC2)cc1
inactive: [1] 106% | [2] 92.2% | [3] 117% | [4] 111% | [5] 101% | [6] 104% | [7] 90.6% | [8] 99.7% | [9] 107% | [10] 97.9% | [11] 97.8% | [12] 98.6% | [13] 106% | [14] 99.9% | [15] 103% | [16] 96.2% | [17] 42.5% | [18] 106%

O=C1Nc2ccc(F)cc2C12Nc1cc(Cl)ccc1S2 (stereo unspecified)
inactive: [1] 101% | [2] 48.6% | [3] 88.6% | [4] 88.1% | [5] 110% | [6] 100% | [7] 89.8% | [8] 93.8% | [9] 109% | [10] 90.9% | [11] 82.3% | [12] 103% | [13] 70.9% | [19] 94.6% | [14] 57.3% | [15] 83.4% | [16] 75.4% | [17] 85.6% | [18] 118%

O=C(Nc1cccc(Cl)c1)c1cc(N=Nc2ccc([N+](=O)[O-])cc2Cl)ccc1O
inactive: [1] 116% | [2] 26.3% | [3] 43.7% | [4] 64.1% | [5] 29.6% | [6] 90.6% | [7] 55.1% | [8] 54.2% | [10] 103% | [11] 72.5% | [12] 76.7% | [13] 66.4% | [19] 63.9% | [14] 34.8% | [15] 43.3% | [16] 79.2% | [17] 98.3% | [18] 85.5%
active: [9] -1.95%

c1ccc2cc3nc4cc5ccccc5cc4nc3cc2c1
inactive: [1] 110% | [2] 95.1% | [3] 134% | [4] 86.6% | [5] 137% | [6] 97.7% | [7] 134% | [8] 108% | [9] 98.2% | [10] 101% | [11] 96.9% | [12] 103% | [13] 89.3% | [14] 85% | [15] 102% | [16] 96.5% | [17] 86.1% | [18] 96.9%

CN(C)CC1=NC2SC=C(c3ccccc3)C2C(=O)N1CC#N (stereo unspecified)
inactive: [1] 111% | [2] 60% | [3] 83.1% | [4] 92% | [5] 81.3% | [6] 109% | [7] 99.2% | [8] 101% | [9] 108% | [10] 105% | [11] 105% | [12] 101% | [13] 87.6% | [19] 104% | [14] 71.4% | [15] 107% | [16] 87.3% | [17] 99.7% | [18] 119%

CCN(CC)CCN1CC(O)=C(c2nc(-c3ccc(Cl)cc3)cs2)C1=N
inactive: [1] 66.4% | [4] 12.6% | [5] 25% | [7] 24% | [13] 46.7% | [14] 76%
active: [2] 1.62% | [3] -44.3% | [6] 4.19% | [8] -69.8% | [9] -38.4% | [10] -57.1% | [11] -13.4% | [12] -18.1% | [19] -48.2% | [15] -1.71% | [16] -81.4% | [17] -61.4% | [18] -66.7%

O=C(CCCCCCSc1nc(-c2ccccc2)cc(-c2ccc(Cl)cc2)n1)NO
active: [1] 6.26% | [2] 8.35% | [3] 7.3% | [5] -17% | [9] 6.32% | [10] 6.52% | [12] 4.56% | [19] 0.693% | [15] -26.9% | [16] -1.11% | [17] -78%
inactive: [4] 25.3% | [6] 15% | [7] 27.1% | [8] 25% | [11] 15.6% | [13] 17.8% | [14] 39.9% | [18] 42%

O=c1oc2ccccc2c(Cl)c1Cl
inactive: [1] 107% | [2] 37.2% | [3] 58.5% | [4] 62.6% | [5] 66.6% | [6] 86.5% | [7] 106% | [8] 81.3% | [9] 40% | [10] 17.1% | [11] 38.9% | [12] 105% | [13] 82.4% | [19] 49.1% | [14] 101% | [15] 46.1% | [16] 74.7% | [17] 10.5% | [18] 72.4%

COc1ccc2c(c1)[nH]c(=O)c1c3cccnc3cn21
active: [1] 9.39% | [7] -6.51% | [8] 8.85% | [12] 8.6% | [15] -33.6%
inactive: [2] 17.4% | [3] 62.6% | [4] 28.9% | [5] 37% | [6] 27.3% | [9] 64.5% | [10] 16.2% | [11] 13.7% | [13] 40.5% | [19] 15.6% | [14] 22% | [16] 16.5% | [17] 33.1% | [18] 70.8%

CN(C)c1ccc(/C=C/C(=O)c2cccc(Nc3nc(Nc4ccccc4)nc(Nc4ccccc4)n3)c2)cc1
inactive: [1] 99.4% | [2] 67.7% | [3] 88.2% | [4] 81.8% | [5] 77.5% | [6] 97.2% | [7] 129% | [8] 87.9% | [9] 110% | [10] 91.5% | [11] 80.5% | [12] 53.8% | [19] 91.5% | [14] 81.7% | [15] 69.5% | [16] 91.2% | [17] 88.7% | [18] 75%
active: [13] 5.3%

CCN(CC)CCCCCCNc1cc(OC)c(Cl)c2cccnc12
inactive: [1] 95.4% | [2] 59.6% | [3] 88.4% | [4] 66.8% | [5] 84.6% | [6] 85.3% | [7] 82.3% | [8] 81.9% | [10] 27.2% | [11] 78.4% | [12] 16.2% | [13] 63.5% | [19] 74.4% | [14] 64.9% | [15] 68.7% | [17] 55.7% | [18] 64.6%
active: [9] -1.76% | [16] -30.6%

Cc1cc[c-]cc1.Fc1c[c-]c(-c2ccccn2)c(F)c1.[Pt+2].c1ccc(P(C[PH+](c2ccccc2)c2ccccc2)c2ccccc2)cc1
active: [2] 8.02% | [3] -15.8% | [4] -9.05% | [6] 9.02% | [7] 6.93% | [9] -12.1% | [13] 4.48% | [15] -94.9% | [16] 9.82%
inactive: [1] 17.5% | [5] 23.1% | [8] 21.5% | [11] 47% | [12] 16.9% | [20] 17.5% | [19] 12.9% | [14] 11.2% | [17] 18.5% | [18] 36.4%

O=C(/C=C/c1ccc(Cl)nc1)c1ccc(Cl)cc1Cl
active: [2] 7.65% | [17] 6.52%
inactive: [1] 108% | [3] 105% | [4] 107% | [5] 104% | [6] 102% | [7] 91.1% | [8] 107% | [9] 94.5% | [10] 97.6% | [11] 69.2% | [12] 75.8% | [20] 88.3% | [19] 64% | [14] 101% | [15] 99.5% | [16] 97.2% | [18] 101%

CCN(CC)CCCC(C)Nc1c2ccc(Cl)cc2nc2ccc(O)cc12 (stereo unspecified)
active: [2] -3.7% | [5] -19.9% | [9] -58.4% | [17] 0.124%
inactive: [1] 41.3% | [3] 51.2% | [4] 47.4% | [6] 58.5% | [7] 61% | [8] 15.6% | [10] 14.2% | [11] 42.3% | [12] 48.2% | [20] 44.8% | [19] 32.5% | [14] 48.7% | [15] 34.7% | [16] 82.3% | [18] 57.5%

COc1ccc(-c2nc3c(N)c(CO)c(C)nc3o2)cc1
inactive: [1] 102% | [2] 91.5% | [3] 96.7% | [4] 111% | [5] 96% | [6] 94.9% | [7] 99.1% | [8] 93.9% | [9] 101% | [10] 106% | [11] 102% | [12] 97.7% | [20] 111% | [19] 96.5% | [14] 103% | [15] 95.3% | [16] 97.7% | [17] 93.5% | [18] 106%

CC/C=C1/C(=O)C=C[C@@H]1C/C=C\CCCC(=O)O
inactive: [1] 98.3% | [2] 25.1% | [3] 101% | [4] 79.4% | [5] 110% | [6] 92.4% | [7] 101% | [8] 101% | [9] 73.9% | [10] 77.5% | [11] 72.8% | [12] 78.9% | [20] 92.1% | [14] 80.5% | [15] 81.5% | [16] 30.7% | [17] 19.9% | [18] 96.9%
